# Experimental data reported in PubChem BioAssay (NCATS).
# Values joined by “and” are separate entries in the source; they are usually repeats but may differ in a detail not shown here. Equal entries are not always repeated. Inconclusive results are not listed. Entries that show only a call come without a potency. Active and inactive are the calls of the source. Unless noted, the call rests on the fitted dose curve; in most records, active means well fitted curve in the direction sought with a large enough effect; inconclusive means small, poorly fitted or top-dose-only effect, or another doubt; inactive means no such curve, though single readings can be large; an effect the other way counts as inactive or inconclusive.
# How the values were obtained:
# [1] = Primary qHTS for small molecule stabilizers of the endoplasmic reticulum resident proteome: Secreted ER Calcium Modulated Protein (SERCaMP) assay (AID 1508630)
# Summary of the method: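 GLuc-SERCaMP-expressing SH-SY5Y cells, pretreated 16 h with compound, are challenged with thapsigargin to empty ER calcium stores; after 4 h, coelenterazine is added directly to the medium and luminescence is imaged.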
# Papain (Carica papaya) = Papain (Carica papaya) (UniProt P00784); experiment: Primary qHTS assay for inhibitors of the protease papain (AID 1645873);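 further: papain turnover of Z-FR-AMC read as the AMC fluorescence gain over 10 min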; further: potency means the concentration at half of the fitted maximal effect
# [2] = Cell Viability qHTS for small molecule stabilizers of the endoplasmic reticulum resident proteome (AID 1508629); details: cell viability counter-screen, 100 nM thapsigargin for final 4 h;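 further: human SH-SY5Y neuroblastoma cells carrying the GLuc-SERCaMP reporter; compound exposure about 46 h in total before the viability read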
# Excerpt: Assay Provider: Brandon K. Harvey Ph.D.
# National Institute on Drug Abuse, National Institutes of Health, Baltimore, MD
# Endoplasmic reticulum (ER) dysregulation is associated with human pathologies including neurodegenerative, cardiovascular, muscular, and diabetic conditions. Maintenance of ER calcium is critical for functions of the ER and its depletion can lead to loss of ER resident proteins, in a process termed exodosis. Therapeutic compounds capable of attenuating the redistribution of ER proteins under pathological conditions may slow or stop disease progression. To identify such compounds, we performed a quantitative high-throughput screen (qHTS) using the SERCaMP assay, which monitors secretion of ER resident proteins triggered by calcium depletion.
# SERCaMP was initially developed as a reporter of ER calcium homeostasis using a Gaussia luciferase with a modified signal peptide and carboxy-terminus (GLuc-SERCaMP), modifications that confer secretion of the reporter in response to ER calcium depletion (Henderson et al., 2014). The assay was used to screen 9,501 compounds, including a collection of drugs approved by the FDA (US), EMA (EU), NHI (Japan), and HC (Canada) regulatory agencies (Huang et al., 2011). Since the SERCaMP reporter reflects the exodosis phenomenon (Trychta et al., 2018a), compounds identified in the screen have the potential to prevent exodosis by different mechanisms such as stabilizing ER calcium or augmenting ERS retrieval.
# 1. Henderson, M.J., Wires, E.S., Trychta, K.A., Richie, C.T., and Harvey, B.K. (2014). SERCaMP: a carboxy-terminal protein modification that enables monitoring of ER calcium homeostasis. Mol Biol Cell 25, 2828-2839.
# 2. Huang, R., Southall, N., Wang, Y., Yasgar, A., Shinn, P., Jadhav, A., Nguyen, D.T., and Austin, C.P. (2011). The NCGC pharmaceutical collection: a comprehensive resource of clinically approved drugs enabling repurposing and chemical genomics. Sci Transl Med 3, 80ps16.
# 3. Trychta, K.A., Back, S., Henderson, M.J., and Harvey, B.K. (2018a). KDEL Receptors Are Differentially Regulated to Maintain the ER Proteome under Calcium Deficiency. Cell Rep 25, 1829-1840 e1826.
# SEQUENCE No. (1, 2, 3, etc.); […] (e.g., Cells, Incubation, Reagent, etc.); VALUE and DESCRIPTION.
# 1; Reagent; 5 uL; 1000 SH-SY5Y cells per wells
# 3; Compound; 23 nL; Control inhibitor / compound library
# 5; Reagent; 100 nM; Thapsigargin
# 7; Reagent; 5 uL; CellTiter-Glo (Promega)
# 8; Time; 10 min; room temperature
# 9; Detection; Luminescence; ViewLux imaging system
# NOTES (numbers refer to sequence above) […]
# 7; Cell viability was measured using the CellTiter-Glo Luminescent Cell Viability Assay (Promega). […]
# 9; Luminescence was measured using a ViewLux CCD imaging system (Perkin Elmer) equipped with clear filters.
# [3] = molecular target: Cytochrome P450 2C9 (Homo sapiens) (UniProt P11712); experiment: Cytochrome P450 family 2 subfamily C member 9 (CYP2C9) small molecule antagonists: luciferase biochemical (cell-free) qHTS assay (AID 1645842; active means well fitted curve in the direction sought with a large enough effect in the repeat runs; an effect the other way counts as inactive or inconclusive; further: nearly all actives have a fitted effect of over 55% in size; further: potency means the concentration at half of the fitted maximal effect)
# Summary of the method: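 Luminescence, after 20 min with luciferin detection reagent, reflected CYP2C9 turnover during a 1 h NADPH-driven reaction at 37C. Enzyme-substrate mix contained 0.4% bovine serum albumin and was preincubated with compound 10 min at room temperature.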
# [4] = Cytotoxicity counterscreen for inhibitors of SARS-CoV-2 cell entry (AID 1645845; calls by dose curve; further: nearly all actives have a fitted effect of over 50% in size); details: outcome: dose series up to 57.1 µM unless noted
# Summary of the method: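 Expi293F/hACE2 cells seeded overnight; cpd pin-transferred in DMSO, 1 h preincubation, + media, 48 h 37 C 5% CO2; ATPLite 1step luminescence; normalized to cells and no cells.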
# [5] = Primary qHTS for inhibitors of nuclear receptor binding SET domain protein 2 (NSD2) in an isogenic RCH-ACV NSD2 p.E1099K mutant (9B) (AID 1645876); further: nearly all actives have a fitted effect of over 70% in size; further: potency means the concentration at half of the fitted maximal effect
# [6] = Primary qHTS for inhibitors of nuclear receptor binding SET domain protein 2 (NSD2) in an RCH-ACV wild type WT cells (2C) (AID 1645877); further: nearly all actives have a fitted effect of over 70% in size; further: potency means the concentration at half of the fitted maximal effect
# [7] = molecular target: Rap guanine nucleotide exchange factor 3 (Homo sapiens) (UniProt O95398); experiment: Confirmatory qHTS for antagonist of cAMP-regulated guanine nucleotide exchange factor 3 (EPAC1) (AID 1645880); further: nearly all actives have a fitted effect of over 55% in size
# Summary of the method: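 Nucleotide exchange uses 100 nM EPAC1, 250 nM RAP1B-BODIPY-GDP and 50 uM GDP, with compounds in a concentration-titration series. After 5 min at room temperature, fluorescence (480 nm ex/540 nm em) is read every 5 min for 30 min. Data are normalized to control ATA and DMSO.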
# [8] = molecular target: Rap guanine nucleotide exchange factor 3 (Homo sapiens) (UniProt O95398); experiment: Confirmatory qHTS for agonist of cAMP-regulated guanine nucleotide exchange factor 3 (EPAC1) (AID 1645881); further: nearly all actives have a fitted effect of over 75% in size; further: potency means the concentration at half of the fitted maximal effect
# [9] = molecular target: Rap guanine nucleotide exchange factor 4 (Homo sapiens) (UniProt Q8WZA2); experiment: Confirmatory qHTS for agonist of cAMP-regulated guanine nucleotide exchange factor 4 (EPAC2) (AID 1645884);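 further: nucleotide exchange releases bodipy-GDP from Rap1 and this lowers its fluorescence; nearly all actives have a fitted effect of over 65% in size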; further: potency means the concentration at half of the fitted maximal effect
# [10] = molecular target: Catechol O-methyltransferase (Homo sapiens) (UniProt P21964); experiment: Confirmatory Screen for Target Class Profiling of Small Molecule Inhibitors of Methyltransferases (AID 1745852; calls by dose curve; further: potency means the concentration at half of the fitted maximal effect); details: MTase-Glo luminescence, SAH detection, recombinant enzyme; measured here: COMT max response; stronger effect = lower value
# [11] = molecular target: Guanidinoacetate N-methyltransferase (Homo sapiens) (UniProt Q14353); experiment: as above; details: MTase-Glo luminescence, SAH detection, recombinant enzyme; activity change, negative = inhibition: at 57.3 µM (top of the series) unless noted
# [12] = molecular target: Nicotinamide N-methyltransferase (Homo sapiens) (UniProt P40261); experiment: as above; details: MTase-Glo luminescence, SAH detection, recombinant enzyme; measured here: NNMT max response; stronger effect = lower value
# [13] = molecular target: Phenylethanolamine N-methyltransferase (Homo sapiens) (UniProt P11086); experiment: as above; details: MTase-Glo luminescence, SAH detection, recombinant enzyme; measured here: PNMT max response; stronger effect = lower value
# [14] = A High-Content qHTS Against Drug Library for the Identification of Small Molecules that Inhibit DYT1 Early Onset Primary Dystonia-Associated Cell Pathology (AID 1645839; calls by dose curve; further: potency means the concentration at half of the fitted maximal effect)
# Summary of the method: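 Readout: %pathology, the punctate EGFP-TorsinA distribution from imaging, as the primary channel and cell count as the toxicity counterscreen. HEK293 Flp-In cells expressing delE TorsinA were induced with tetracycline and treated with compound for 48 h.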
# Sequence of Rap guanine nucleotide exchange factor 3 (Homo sapiens) (O95398 whole entry, looked up): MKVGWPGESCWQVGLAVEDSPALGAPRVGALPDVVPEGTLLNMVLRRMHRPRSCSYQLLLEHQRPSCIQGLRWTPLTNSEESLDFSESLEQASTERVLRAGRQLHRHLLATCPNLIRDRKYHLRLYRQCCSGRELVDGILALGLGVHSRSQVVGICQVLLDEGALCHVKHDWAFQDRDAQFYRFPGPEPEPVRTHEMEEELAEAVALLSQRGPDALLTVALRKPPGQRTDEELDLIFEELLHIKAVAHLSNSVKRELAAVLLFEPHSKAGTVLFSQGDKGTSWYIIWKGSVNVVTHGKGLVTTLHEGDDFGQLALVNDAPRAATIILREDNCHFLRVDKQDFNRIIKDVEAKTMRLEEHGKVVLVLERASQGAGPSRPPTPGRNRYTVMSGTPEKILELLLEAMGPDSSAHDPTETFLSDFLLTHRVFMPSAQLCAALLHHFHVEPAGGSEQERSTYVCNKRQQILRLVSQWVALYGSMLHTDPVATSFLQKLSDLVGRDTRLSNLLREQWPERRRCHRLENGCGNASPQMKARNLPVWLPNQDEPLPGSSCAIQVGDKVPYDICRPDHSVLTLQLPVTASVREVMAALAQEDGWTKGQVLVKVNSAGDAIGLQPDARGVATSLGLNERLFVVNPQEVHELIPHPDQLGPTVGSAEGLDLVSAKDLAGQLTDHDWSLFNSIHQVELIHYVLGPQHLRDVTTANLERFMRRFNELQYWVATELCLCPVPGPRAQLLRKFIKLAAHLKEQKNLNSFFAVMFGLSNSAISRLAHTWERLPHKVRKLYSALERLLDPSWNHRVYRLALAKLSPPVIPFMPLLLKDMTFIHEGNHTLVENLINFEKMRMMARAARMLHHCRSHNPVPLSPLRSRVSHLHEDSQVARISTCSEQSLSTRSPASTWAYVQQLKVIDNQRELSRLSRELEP
# Sequence of Nicotinamide N-methyltransferase (Homo sapiens) (P40261 whole entry, looked up): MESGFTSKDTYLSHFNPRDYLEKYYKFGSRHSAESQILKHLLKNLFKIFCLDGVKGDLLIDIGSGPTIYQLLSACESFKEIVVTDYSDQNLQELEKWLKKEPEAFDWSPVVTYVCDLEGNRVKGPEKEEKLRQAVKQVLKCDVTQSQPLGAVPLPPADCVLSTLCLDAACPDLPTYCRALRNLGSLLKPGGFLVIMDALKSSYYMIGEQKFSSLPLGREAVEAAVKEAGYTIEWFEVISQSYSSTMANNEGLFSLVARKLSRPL
# Sequence of Catechol O-methyltransferase (Homo sapiens) (P21964 whole entry, looked up): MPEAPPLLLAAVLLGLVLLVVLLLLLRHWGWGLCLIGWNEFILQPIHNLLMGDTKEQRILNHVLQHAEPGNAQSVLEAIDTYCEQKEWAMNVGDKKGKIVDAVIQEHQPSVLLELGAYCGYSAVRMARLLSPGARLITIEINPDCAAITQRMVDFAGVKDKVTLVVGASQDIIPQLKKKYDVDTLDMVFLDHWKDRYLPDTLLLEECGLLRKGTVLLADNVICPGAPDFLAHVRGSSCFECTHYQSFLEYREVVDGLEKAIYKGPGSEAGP
# Sequence of Phenylethanolamine N-methyltransferase (Homo sapiens) (P11086 whole entry, looked up): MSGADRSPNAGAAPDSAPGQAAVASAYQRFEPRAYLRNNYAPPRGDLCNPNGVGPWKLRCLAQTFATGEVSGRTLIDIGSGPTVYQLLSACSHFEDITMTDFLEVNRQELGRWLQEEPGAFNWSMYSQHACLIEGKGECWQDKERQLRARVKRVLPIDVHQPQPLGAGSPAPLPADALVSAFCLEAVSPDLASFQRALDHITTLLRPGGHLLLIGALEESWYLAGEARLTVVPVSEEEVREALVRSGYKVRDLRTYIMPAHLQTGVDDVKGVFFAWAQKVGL
# Sequence of Papain (Carica papaya) (P00784 whole entry, looked up): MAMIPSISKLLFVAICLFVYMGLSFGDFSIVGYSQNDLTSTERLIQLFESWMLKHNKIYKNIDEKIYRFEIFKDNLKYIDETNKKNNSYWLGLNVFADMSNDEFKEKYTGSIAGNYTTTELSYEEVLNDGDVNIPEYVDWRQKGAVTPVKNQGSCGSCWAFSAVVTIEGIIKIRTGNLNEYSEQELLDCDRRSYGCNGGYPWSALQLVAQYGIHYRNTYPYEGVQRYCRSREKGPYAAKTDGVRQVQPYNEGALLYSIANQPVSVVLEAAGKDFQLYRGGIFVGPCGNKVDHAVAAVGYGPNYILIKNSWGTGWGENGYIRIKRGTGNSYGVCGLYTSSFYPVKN
# Sequence of Cytochrome P450 2C9 (Homo sapiens) (P11712 whole entry, looked up): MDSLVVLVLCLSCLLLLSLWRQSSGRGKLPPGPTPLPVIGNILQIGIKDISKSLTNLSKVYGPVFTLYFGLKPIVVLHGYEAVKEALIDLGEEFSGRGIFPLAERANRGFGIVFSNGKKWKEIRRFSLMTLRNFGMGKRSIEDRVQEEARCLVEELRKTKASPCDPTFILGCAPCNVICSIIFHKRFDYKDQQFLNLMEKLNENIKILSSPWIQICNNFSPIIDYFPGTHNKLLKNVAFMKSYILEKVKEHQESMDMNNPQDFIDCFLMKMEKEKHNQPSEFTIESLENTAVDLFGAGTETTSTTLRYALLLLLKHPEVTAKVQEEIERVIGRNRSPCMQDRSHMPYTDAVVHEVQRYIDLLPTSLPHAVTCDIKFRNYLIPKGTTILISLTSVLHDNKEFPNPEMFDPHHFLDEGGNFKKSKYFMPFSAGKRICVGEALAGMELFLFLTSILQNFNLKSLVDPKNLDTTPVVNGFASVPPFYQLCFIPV
# Sequence of Rap guanine nucleotide exchange factor 4 (Homo sapiens) (Q8WZA2 whole entry, looked up): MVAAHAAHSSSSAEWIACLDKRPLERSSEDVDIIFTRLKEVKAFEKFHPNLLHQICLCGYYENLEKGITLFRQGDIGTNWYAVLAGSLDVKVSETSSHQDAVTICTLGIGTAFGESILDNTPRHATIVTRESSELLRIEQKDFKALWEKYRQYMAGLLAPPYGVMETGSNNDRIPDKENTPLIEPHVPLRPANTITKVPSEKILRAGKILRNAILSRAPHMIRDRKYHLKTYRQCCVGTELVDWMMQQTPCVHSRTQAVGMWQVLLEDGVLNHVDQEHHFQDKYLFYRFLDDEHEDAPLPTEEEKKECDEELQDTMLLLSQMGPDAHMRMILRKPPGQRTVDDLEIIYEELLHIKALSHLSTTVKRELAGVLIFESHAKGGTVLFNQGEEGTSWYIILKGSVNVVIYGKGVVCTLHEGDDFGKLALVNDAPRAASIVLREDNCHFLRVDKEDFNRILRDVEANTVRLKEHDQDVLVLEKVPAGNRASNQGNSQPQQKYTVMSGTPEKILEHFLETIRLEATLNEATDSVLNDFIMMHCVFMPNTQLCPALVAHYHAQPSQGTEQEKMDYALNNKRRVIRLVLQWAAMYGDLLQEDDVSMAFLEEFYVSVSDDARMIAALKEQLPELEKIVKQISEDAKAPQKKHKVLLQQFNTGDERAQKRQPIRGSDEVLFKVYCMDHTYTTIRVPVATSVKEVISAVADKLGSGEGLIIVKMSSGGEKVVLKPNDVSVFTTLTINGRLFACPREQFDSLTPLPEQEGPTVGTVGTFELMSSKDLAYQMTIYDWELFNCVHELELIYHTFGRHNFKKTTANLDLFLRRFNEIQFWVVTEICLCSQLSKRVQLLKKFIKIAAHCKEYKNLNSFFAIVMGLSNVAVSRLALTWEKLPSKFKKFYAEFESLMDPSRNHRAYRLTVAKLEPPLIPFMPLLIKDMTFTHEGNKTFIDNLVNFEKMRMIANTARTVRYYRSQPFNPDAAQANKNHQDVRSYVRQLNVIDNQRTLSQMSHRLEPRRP
smiles,measurement,setting,value
CC1(C)S[C@@H]2[C@H](N)C(=O)N2[C@H]1C(=O)O,outcome,[1],inactive
O=C1C=CC(=O)C=C1,outcome,[1],inactive
same,Potency,Papain (Carica papaya),inactive
Nc1ccc(CCN2CCN(c3cccc(C(F)(F)F)c3)CC2)cc1,max response,[2],11.7% (inactive)
same,Potency,Papain (Carica papaya),inactive
NCCc1c[nH]c2ccc(C(N)=O)cc12,outcome,[1],inactive
same,Potency,Papain (Carica papaya),inactive
Oc1ccc2c3c1O[C@H]1c4oc5ccccc5c4C[C@@]4(O)C(C2)N(CC2CC2)CCC314 (some centres undefined),outcome,[1],inactive
same,Potency,Papain (Carica papaya),inactive
N[C@@H](Cn1oc(=O)[nH]c1=O)C(=O)O,outcome,[1],inactive
same,Potency,Papain (Carica papaya),inactive
OCc1cnc[nH]1,outcome,[1],inactive
same,Potency,Papain (Carica papaya),inactive
O=S1(=O)N(CCN2CC=C(c3c[nH]c4cc(F)ccc34)CC2)c2cccc3c2N1CCC3,outcome,[1],inactive
same,Potency,Papain (Carica papaya),inactive
C[Se]C[C@H](N)C(=O)O,outcome,[1],inactive
O=c1ccc2[nH]cc(C3=CCNCC3)c2[nH]1,outcome,[1],inactive
same,Potency,Papain (Carica papaya),25.1 µM (active)
C[C@H](N)Cc1cccc(C(F)(F)F)c1,outcome,[1],inactive
same,Potency,Papain (Carica papaya),inactive
COc1ccc(OC)c(C(O)C(C)N)c1 (centres undefined),outcome,[1],inactive
same,Potency,[3],inactive
same,outcome,[4],inactive
NC(CCCCCP(=O)(O)O)C(=O)O (centres undefined),outcome,[1],inactive
same,Potency,Papain (Carica papaya),inactive
C[C@H](Cc1ccc2c(c1)OC(C(=O)O)(C(=O)O)O2)NC[C@H](O)c1cccc(Cl)c1,outcome,[1],inactive
same,Potency,Papain (Carica papaya),inactive
NC(Cc1ccc(N(CCCl)CCCl)cc1)C(=O)O (centres undefined),outcome,[1],inactive
CCNC(=O)[C@H]1O[C@@H](n2cnc3c(N)ncnc32)[C@H](O)[C@@H]1O,outcome,[1],inactive
same,Potency,Papain (Carica papaya),inactive
Cc1o[nH]c(=O)c1CC(N)C(=O)O (centres undefined),outcome,[1],inactive
same,Potency,Papain (Carica papaya),inactive
C=CCN1CC[C@]23c4c5ccc(O)c4O[C@@H]2/C(=N/N=C2\CC[C@@]4(O)C6Cc7ccc(O)c8c7[C@@]4(CCN6CC=C)[C@@H]2O8)CC[C@@]3(O)C1C5,outcome,[1],inactive
N=C(N)c1ccc(CS(=O)(=O)F)cc1,outcome,[1],inactive
same,Potency,Papain (Carica papaya),inactive
C[N+]1(C)CCOC(O)(c2ccc(-c3ccc(C4(O)C[N+](C)(C)CCO4)cc3)cc2)C1 (centres undefined),outcome,[1],inactive
same,Potency,Papain (Carica papaya),inactive
CC(=O)NBr,outcome,[1],inactive
same,Potency,Papain (Carica papaya),inactive
CC(=O)OCC1=C(C(=O)O)N2C(=O)[C@@H](NC(=O)CCC[C@@H](N)C(=O)O)[C@H]2SC1,outcome,[1],inactive
C[C@@H]1O[C@H](C[N+](C)(C)C)CS1,outcome,[1],inactive
O[C@H]1[C@H]2[C@H](O)CCCN2C[C@H]1O,max response,[2],13.7% (inactive) and 34.4% (inactive)
NCCCP(=O)(O)O,outcome,[1],inactive
same,Potency,Papain (Carica papaya),inactive
C[C@H](N)CN1CCc2ccc(Br)cc21,max response,[2],-3.5% (inactive)
same,Potency,Papain (Carica papaya),inactive
O=C(O)c1cc[c]([Hg][Cl])cc1,outcome,[1],inactive
CCCN(CCC)CCc1c[nH]c2ccc(C(N)=O)cc12,outcome,[1],inactive
NCC(CP(=O)(O)O)c1ccc(Cl)cc1 (centres undefined),outcome,[1],inactive
NC(C(=O)O)c1cc(=O)[nH]o1 (centres undefined),outcome,[1],inactive
same,Potency,Papain (Carica papaya),inactive
CCCn1c(=O)c2[nH]c(C3CCCC3)nc2n(CCCOC(=O)c2ccc(S(=O)(=O)F)cc2)c1=O,outcome,[1],inactive
same,Potency,Papain (Carica papaya),inactive
Clc1ccc(N2CC3CCC(C2)N3)nn1,max response,[2],-7.5% (inactive)
same,Potency,Papain (Carica papaya),inactive
O=c1c2ccccc2[se]n1-c1ccccc1,outcome,[1],inactive
C=CCN(C1=NCCN1)c1c(Cl)cccc1Cl,outcome,[1],inactive
C/C(O)=C(\C#N)C(=O)Nc1cc(Br)ccc1Br,outcome,[1],inactive
same,outcome,[4],inactive
same,Potency,[5],inactive
same,Potency,[6],inactive
CO[C@H]1CC=C2CCN3CCC4=C(CC(=O)OC4)[C@]23C1,outcome,[1],inactive
same,Potency,Papain (Carica papaya),inactive
OC1CCCCC1N1CCC(c2ccccc2)CC1 (centres undefined),outcome,[1],inactive
same,Potency,Papain (Carica papaya),inactive
C[N+](C)(C)CC#CCOC(=O)Nc1cccc(Cl)c1,outcome,[1],inactive
same,Potency,Papain (Carica papaya),inactive
C[N+](C)(C)CC#CCN1CCCC1=O,outcome,[1],inactive
same,Potency,Papain (Carica papaya),inactive
O=C1OC2(c3cc(Br)c(O)cc3Oc3c2cc(Br)c(O)[c]3[Hg])c2ccccc21 (centres undefined),outcome,[1],inactive
same,"activity, negative = inhibition",[7],245% [at 22 µM] (inactive)
same,Potency,[8],4.75 µM (active)
same,Potency,[9],1.34 µM (active)
CCCN(CCC)[C@@H]1CCc2cccc(O)c2C1,outcome,[1],inactive
same,Potency,Papain (Carica papaya),inactive
CCCn1c(C)c(C(=O)c2ccc3ccccc3c2)c2ccccc21,outcome,[1],inactive
same,outcome,[7],inactive
same,Potency,[8],inactive
same,Potency,[9],inactive
CCCCCCCCCCCCCC(=O)O[C@@H]1[C@@H](C)[C@@]2(O)[C@@H](C=C(CO)C[C@@]3(O)C(=O)C(C)=C[C@@H]23)C2C(C)(C)[C@@]21OC(C)=O (some centres undefined),outcome,[1],inactive
same,Potency,Papain (Carica papaya),inactive
COc1ccc2[nH]cc(CCN)c2c1,outcome,[1],inactive
same,Potency,Papain (Carica papaya),inactive
COc1ccc2[nH]c3c(c2c1)CCNC3,outcome,[1],inactive
same,activity,[10],-6.01%
same,"activity change, negative = inhibition",[11],5.37%
same,activity,[12],-13.7%
same,activity,[13],-2.07%
CN(N=O)c1cc(O)ccc1O,outcome,[1],inactive
same,Potency,Papain (Carica papaya),inactive
same,activity,[10],-96.7%
same,Potency,[11],24.3 µM (active)
same,activity,[12],-67.2%
same,activity,[13],-42.7%
CN1CCC(c2c[nH]c3ccc(O)cc23)CC1,outcome,[1],inactive
same,Potency,Papain (Carica papaya),inactive
NC(N)=NOCC[C@H](N)C(=O)O,outcome,[1],inactive
same,Potency,Papain (Carica papaya),inactive
CCCN1CC[C@@H]2c3cc(O)ccc3CC[C@@H]21,outcome,[1],inactive
same,Potency,Papain (Carica papaya),inactive
same,activity,[10],1.91%
same,"activity change, negative = inhibition",[11],0.453%
same,activity,[12],-3.17%
same,activity,[13],-0.789%
Cc1sc2ccccc2c1CC1=NCCN1,outcome,[1],inactive
same,Potency,Papain (Carica papaya),28.2 µM (active)
same,activity,[10],6.03%
same,"activity change, negative = inhibition",[11],4.23%
same,activity,[12],-6.99%
same,activity,[13],-30.1%
C[CH2][Hg][S]c1ccccc1C(=O)O,Potency,[14],5.01 µM (active)
same,Potency,[3],3.47 µM (active)
same,Potency,[5],0.668 µM (active)
same,Potency,[6],0.841 µM (active)
